EP2 antag: human EP2 receptor antagonists, primary screen, TR-FRET cAMP, C6 glioma cells. 260,000 tested, 0.52% active. AID 1422, 2008. inhibition, % at 25 µM. C6 glioma cells expressing human EP2; cells stimulated with saturating PGE2;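 active = percent inhibition above 40 after rounding to a whole number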;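 also: rat C6 glioma host cells with rolipram phosphodiesterase inhibitor present; the protocol text gives 20 µM as final concentration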
Target sequence (P43116 whole entry, looked up): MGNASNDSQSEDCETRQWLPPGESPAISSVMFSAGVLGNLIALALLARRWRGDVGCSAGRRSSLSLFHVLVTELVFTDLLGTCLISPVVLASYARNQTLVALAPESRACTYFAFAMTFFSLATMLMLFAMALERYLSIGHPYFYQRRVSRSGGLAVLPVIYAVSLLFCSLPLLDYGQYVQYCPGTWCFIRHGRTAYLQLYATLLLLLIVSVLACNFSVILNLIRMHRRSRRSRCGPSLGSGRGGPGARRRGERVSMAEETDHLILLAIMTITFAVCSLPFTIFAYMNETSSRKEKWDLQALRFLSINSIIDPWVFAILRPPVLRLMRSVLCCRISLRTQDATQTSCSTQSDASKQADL
EP2 modulator: EP2 receptor modulators, cAMP readout, primary screen, cell-based, HTRF cAMP, PGE2 stimulation; EP2-expressing cells, cAMP HTRF FRET, PGE2 co-stimulation; Prostaglandin E2 receptor EP2 subtype (Homo sapiens), P43116; induction, % at 25 µM; AID 940, 2007; 260,000 tested, 0.83% active;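 active = compounds whose cAMP rise, as percent of the full-agonist control response, exceeds 60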;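 also: rat C6 glioma line stably carrying human EP2 under a CMV promoter; the protocol text gives 20 µM as final concentration; 100% = response of wells given 1 µM PGE2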
CHT PAM: CHT positive allosteric modulators, primary screen, cell-based, membrane potential dye, choline EC20; CHT-expressing cells; hits give high values; LV-AA mutant CHT in HEK293 cells; AID 488977, 2010; High affinity choline transporter 1 (Homo sapiens), Q9GZV3; 310,000 tested, 0.49% active; B-score at 10 µM;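 active = initial fluorescence not abnormally high and integrated response B-score, plate-corrected, over 3 SD above library mean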
CHT inh: inhibitors of human choline transporter CHT; High affinity choline transporter 1 (Homo sapiens), Q9GZV3; 310,000 tested, 0.86% active; B-score at 10 µM; CHT-expressing cells, membrane potential dye, choline response; hits give low values; AID 488975, 2010;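 active = B-score over 3 SD under the library average, and starting fluorescence ratio not unusually high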;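 also: choline stimulus applied at its EC90 after an EC20 pre-addition; B-score computed on integrated fluorescence ratio after choline addition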
CHT block conf: CHT inhibitors, confirmation, cell-based, membrane potential dye, duplicate; CHT-expressing cells, choline membrane potential dye; LV-to-AA substituted CHT, HEK293 cells; shares compounds with CHT inh; 2,400 tested, 70% active; CHT activity remaining % of control (hits give low values), % at 10 µM;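 active = choline transporter activity left, mean of duplicates at 10 µM, below buffer-only control mean minus 3 SD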;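 also: depolarization triggered by choline at its EC90 following an EC20 pre-addition; 0% = hemicholinium-3 full block and 100% = buffer-only control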
HEK293 CHT ctr: membrane potential effects in parental HEK293, counter-screen for CHT inhibitor project, cell-based, membrane potential dye. shares compounds with CHT inh. choline response; active = decrease or increase beyond buffer ±3SD. membrane potential ratio readout (active if shifted either direction beyond buffer ±3SD; no single direction) at 10 µM. 2,400 tested, 4% active;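 also: parental cells lack the transporter so any hit is non-specific; ratio is peak minus trough fluorescence over baseline after EC90 choline challenge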
* = called active by the depositor; i = inactive; . = no result given; ! = a repeat was not active. Only some compounds are listed: those with a hit (about 2% of all), similar ones and a draw of the others.

SMILES | EP2 antag | EP2 modulator | CHT PAM | CHT inh | CHT block conf | HEK293 CHT ctr
Cc1nc2c(C)cccc2cc1C(=O)NC(C)(C)CN1CCN(C)CC1 | 6.3 | -26.0 | . | . | . | .
Oc1cccc(C(O)CNCc2ccc(OCc3ccc(Cl)cc3Cl)cc2)c1 (stereo unspecified) | 5.5 | -13.7 | i | -5.63* | 69.0%* | i
CCc1cccc2ccc(S(=O)(=O)N3CCOCC3)c(CC)c12 | 6.6 | 11.5 | . | . | . | .
Cc1cccc(N2CCN(C(=O)CCCn3c(=O)[nH]c4ccsc4c3=O)CC2C)c1 (stereo unspecified) | . | . | i | -10.9* | 18.7%* | i
COc1ccc(C2CCN(CC(=O)NCc3ccc4c(c3)OCO4)CC2)cc1 | 5.5 | -79.2 | . | . | . | .
NC(N)=Nc1nc(CCN2C(=O)c3ccccc3C2=O)cs1 | 6.7 | -4.9 | i | -6.28* | 30.3%* | i
CSCCC(NC(=O)c1ccccc1)C(=O)Nc1ccc(C)cc1 (stereo unspecified) | 5.4 | 26.1 | i | -7.49* | 70.0%* | i
N#CCCn1cc(C2CC(c3ccccc3)=NNC2=O)c2ccccc21 (stereo unspecified) | 7.4 | -31.9 | . | . | . | .
CCCC(=O)Oc1ccc(N(C(=O)CCC)S(=O)(=O)c2cccs2)cc1 | 5.3 | 44.8 | i | -5.73* | i | i
Cn1nc(C(=O)NCCCN2CCCCC2)c2c1-c1ccccc1SC2 | . | . | i | -5.47* | 36.8%* | i
Cc1ccc2[nH]c(=O)c(CN(CC3CCCO3)S(=O)(=O)c3ccc(C(C)(C)C)cc3)cc2c1 (stereo unspecified) | 6.8 | 39.2 | . | . | . | .
Cc1ccc(NC(=O)Cn2cnc3ccccc32)cc1Cl | 10.3 | -49.2 | . | . | . | .
CC(NC(=O)Cc1ccc(Cl)cc1)c1nc(-c2ccncc2)n[nH]1 (stereo unspecified) | . | -9.1 | . | . | . | .
N#Cc1nc(-c2cccc3ccccc23)oc1N1CCCCC1 | . | 23.5 | i | i | . | .
c1cc2c3c(cccc3c1)C(N1CCCCC1)=N2 | 11.3 | -2.6 | i | -6.03* | 65.3%* | 4.64*
COc1cc(OC)cc(C(=O)NC(=S)NNC(=O)[C@H]2C[C@@H]2c2ccccc2)c1 | 17.7 | -28.4 | i | -6.81* | 53.4%* | i
C=CCSc1nsc(NC(=O)Nc2ccc(F)cc2)n1 | . | . | i | -7.79* | i | i
COc1cccc(/C(O)=C2/C(=O)C(=O)N(CCN(C)C)C2c2ccncc2)c1 (stereo unspecified) | 7.2 | 11.1 | . | . | . | .
COc1ccc(-c2cc(C(F)(F)F)c3c(=O)n(-c4ccccc4)[nH]c3n2)cc1 | 4.5 | -2.8 | i | -6.03* | 65.9%* | 2.28*
CC(C)Sc1sc(C(=O)O)c(-c2ccc(Cl)cc2)c1C#N | 12.5 | -27.3 | i | -5.65* | 61.4%* | i
COc1ccccc1CCC(=O)OCC(=O)c1c(N)n(CC(C)C)c(=O)n(C)c1=O | . | . | i | -5.72* | 42.9%* | i
COc1cc(CCC(=O)OCC(=O)NCc2ccc(Cl)cc2)cc(OC)c1OC | -1.4 | -6.1 | i | -6.53* | 66.1%* | i
CCc1cc([N+](=O)[O-])cc(CC)c1N | 8.0 | 17.9 | i | -5.89* | 39.7%* | i
CCN1CCN(CC(=O)Nc2ccc(S(=O)(=O)N3C(C)CCCC3C)cc2)CC1 (stereo unspecified) | . | . | i | -5.83* | 25.4%* | i
CCCCNS(=O)(=O)c1ccc(NC(=O)c2c(-c3ccccc3Cl)noc2C)cc1 | 9.6 | 48.5 | i | -4.99* | 54.0%* | i
COC(=O)c1ccc(Cn2c(CN3CCOCC3)nc3ccccc3c2=O)o1 | 2.8 | 28.5 | i | -5.2* | i | i
CN(C)C1=NC[C@H](Cc2ccccc2)N1CC1CCCCC1 | . | . | i | i | . | .
